Source: PubChem (National Center for Advancing Translational Sciences (NCATS))
This excerpt belongs to a sample that is enriched for hits.
KDM5B inh: Primary screen for KDM5B Histone Demethylases FDH-coupled qHTS | Potency, µM (doses to about 57.7 µM), most hits filed as inhibitors | KDM5B demethylase, FDH-coupled NADH fluorescence (FDH is formaldehyde dehydrogenase) | 220,000 tested, 2.6% active; active = well fitted inhibition curve with a large enough effect; also: nearly all actives have a fitted effect of over 70% in size
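Here, H3K4me3 peptide (12.5 µM in substrate mix) is demethylated by KDM5BΔAP, 200 nM final, after 10 min compound exposure. Formaldehyde product is coupled through FDH (0.25 U/mL in mix) to NADH fluorescence; 30-min ΔRFU feeds dose-response curves.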
Hits are given with their value; n = inactive.

SMILES	KDM5B inh
COc1ccc2[nH]c3c(c2c1)CCNC31CCN(C(=O)c2cccs2)CC1	n
COc1ccccc1CNC(=O)CN1C(=O)CCc2cc(S(=O)(=O)N3CCOCC3)ccc21	n
COc1ccc(CN[C@H]2[C@H](O)[C@H](O)C[C@@H]2c2ccc(N3CCOCC3)nc2)cn1	32µM
CCn1nc(C(=O)Nc2cccc(F)c2)c2ccccc2c1=O	n
Cc1ccc(S(=O)(=O)N2CCN(CCNC(=O)c3cccc(C(F)(F)F)c3)CC2)cc1	n
Cn1ccc(NC(=O)CCc2nc(-c3ccccc3)no2)n1	n
Cc1cccc(OCC(=O)Nc2ccc(C(=O)Nc3ccccc3C(=O)O)cc2)c1	n
CC(=O)Nc1ccc(NC(=O)C2CC(=O)N(c3n[nH]c4cccc(F)c34)C2)cc1 (stereo not given)	35µM
COc1ccc(C(=O)/C=C/c2ccc(C)cc2)cc1	n
c1cnn(-c2ccc(-c3nc(C4CCOC4)no3)cc2)c1 (stereo not given)	32µM
O=C(Nc1cccc(C(=O)O)c1)/C(=C/c1ccccc1)NC(=O)c1cccc(Br)c1	n
COCc1ccc2c(c1)c(OC(C)(C)C(=O)NCc1ccncc1)nn2Cc1cccnc1	n
Cc1ccc(-c2ccc3nnc(CNC(=O)c4c(F)cccc4F)n3n2)cc1	25µM
C[S+](=O)([O-])N1CCn2ncc(C(=O)Nc3ccc(Cl)cc3Cl)c2C1	n
Cn1nc(C(=O)Nc2nc3c(s2)CN(Cc2ccccc2)CC3)c2ccccc2c1=O	n
Cc1ccccc1-n1cc(CN(C)C(=O)CN2CC3(CCCC3)CC2=O)cn1	n
COc1cccc(-c2nc3cc4c(cc3cc2CN2CCCOCC2)OCO4)c1OC	28µM
Cc1cc(CSc2ncccc2C(=O)Nc2ccnn2Cc2ccc(C)o2)no1	n
COc1cc2c(cc1OC)CN(C(=O)CCc1ncc(-c3ccc(F)cc3F)o1)CC2	n
Cc1ccc(CN2CCc3nc(C(C)C)nc(-c4ccc(O)cc4)c3CC2)cc1	n
COc1cc(C2C(C#N)=C(N)OC3=C2C(=O)CC(C)(C)C3)ccc1OC(=O)N1CCOCC1 (stereo not given)	n
CN(C)C[C@@H]1CN(c2ncccn2)C[C@H]1NC(=O)c1cc(F)ccc1Cl	32µM
CN(C(=O)c1ccccc1Cl)c1ccccc1C(=O)NCCc1ccccc1	n
Cc1noc(C)c1C(=O)Nc1nnc(CC(C)C)s1	n
CC(C)c1nnc(NC(=O)C2CC(=O)N(c3n[nH]c4cccc(F)c34)C2)s1 (stereo not given)	n
O=C(NC1CCc2nnc(C3CC3)n2CC1)c1cccs1 (stereo not given)	n
O=C(NCC(F)(F)F)C1CCCN(Cc2cccc(F)c2)C1 (stereo not given)	n
